High-throughput results deposited in PubChem BioAssay by several laboratories.
CCHF vOTU inh – CCHFV vOTU protease inhibitors, primary screen, biochemical, Pep-AMC substrate, fluorescence | Crimean-Congo hemorrhagic fever virus L polyprotein viral ovarian tumor (vOTU) protease … | inhibition, % at 11.5 µM | 370,000 tested, 0.55% active | AID 651958, 2012
Vc quorum ag – inducers of Vibrio cholerae quorum light production without autoinducers, primary screen, BH1578 luxS cqsA deficient, single point; AID 588436, 2011; V. cholerae BH1578 lux reporter, luminescence, 6 h; 350,000 tested, 0.16% active; activation, % at 18.7 µM; in the data active = activation mostly above about 9.7%, no sharp cut-off
FBA Mtb inh – Mtb FBA enzyme inhibitors, primary screen, biochemical, fluorescence, strain H37Rv; Fructose-bisphosphate aldolase (Mycobacterium tuberculosis (strain ATCC 25618 / H37Rv)), …; purified M. tuberculosis FBA, fluorescence read-out; inhibition, % at 1 µM; 360,000 tested, 2.3% active; AID 588726, 2011; in the data active = inhibition above about 27%
Target sequence (P9WQA3 whole entry, looked up): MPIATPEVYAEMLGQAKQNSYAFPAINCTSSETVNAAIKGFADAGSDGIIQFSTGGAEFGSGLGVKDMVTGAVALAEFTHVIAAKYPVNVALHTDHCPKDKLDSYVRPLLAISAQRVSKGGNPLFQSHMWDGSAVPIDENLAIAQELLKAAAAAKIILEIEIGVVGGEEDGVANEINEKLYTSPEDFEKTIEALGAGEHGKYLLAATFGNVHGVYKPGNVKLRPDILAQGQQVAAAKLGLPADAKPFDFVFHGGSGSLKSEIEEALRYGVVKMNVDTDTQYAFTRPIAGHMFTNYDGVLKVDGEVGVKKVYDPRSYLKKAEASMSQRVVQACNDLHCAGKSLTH
GDH-TPI counter – GDH-TPI coupling enzyme inhibitors, primary screen, artefact control for M. tuberculosis FBA inhibitor project, biochemical, absorbance, full deck; 360,000 tested, 1.2% active; inhibition, % at 4.8 µM; GDH-TPI coupled enzyme counterscreen, NADH absorbance
Each line names hits and unclear results; the compound was inactive in the other large screens. Hits are enriched below; roughly 3.9% of the tested compounds scored in any of these assays. Cut-off read from the data, not from the text of the source, unless noted: active = inhibition above about 30%; inactive = the rest.

O=C(NCCN1CCOCC1)c1cc(-c2ccccc2)nc2ccccc12	none
COc1ccc(CCNC(=O)CSc2nc3ccccc3c3nc(CCN4CCCCC4)nn23)cc1OC	none
Cc1ccccc1Cc1c(C)nc2nc(SCC(=O)NCc3ccco3)nn2c1C	none
CN(CC(=O)Nc1ccc2c(c1)OCO2)S(=O)(=O)c1ccc(F)cc1	none
Cc1nccc(-c2sc(-c3cccs3)nc2C)n1	FBA Mtb inh active
CCOC(=O)c1nn(-c2ccc(Cl)cc2)c2nc(-c3ccc(C)cc3)c(C#N)c(=O)n12	none (no result: Vc quorum ag)
CCN1C(=O)/C(=C\N(C(C)=O)c2ccccc2)OC1=S	GDH-TPI counter 63.3
Nc1c(C(=O)NCCN2CCOCC2)c2nc3ccccc3nc2n1-c1ccccc1	FBA Mtb inh 148.7
COc1cc(C(=O)NN=Cc2ccc(N(C)C)cc2)cc(OC)c1OC	GDH-TPI counter 42
C=CCNC(=O)c1c(N)n(-c2cccc(S(N)(=O)=O)c2)c2nc3ccccc3nc12	FBA Mtb inh 115.9
CN1CCc2c(sc3c2c(=O)n(-c2ccccc2)c2nnc(SCc4ccc(F)cc4)n32)C1	none
Cc1sc2ncnc(Sc3nnnn3-c3ccccc3)c2c1C	FBA Mtb inh 27
Cn1c(SCc2cc(=O)[nH]c(C(C)(C)C)n2)nnc1C(F)(F)F	none
CCOC(=O)COc1cc(OCC(=O)OCC)c2c3c(c(=O)oc2c1)CCCC3	FBA Mtb inh 159.7
CN(C)CCCNC(=O)c1cc2sc3ccccc3c2s1	none
CC(=O)Nc1ccc(S(=O)(=O)NCC2CCC(C(=O)NC(C)c3ccccc3)CC2)cc1 (centres undefined)	none
COc1ccc(CCC(=O)OCC(=O)c2ccc[nH]2)cc1OC	none
O=C(c1ccco1)n1c(=S)nc2ccccn21	GDH-TPI counter 52
O=C(NCc1ccco1)c1cnn2c1NC(c1ccc(Br)cc1)CC2C(F)(F)F (centres undefined)	none
N=c1c(C(=O)NC2CCCC2)cc2c(=O)n3ccccc3nc2n1Cc1ccccc1	FBA Mtb inh 146.0
O=C(/C=C(\Nc1cccc(F)c1)c1ccccc1)c1ccccc1	none (no result: Vc quorum ag, FBA Mtb inh, GDH-TPI counter)
CN(C)CCCNC(=O)/C(=C\c1ccc(-c2cccc([N+](=O)[O-])c2)o1)NC(=O)c1ccccc1	GDH-TPI counter 35
Cc1nc2nc(SCC(=O)NCc3ccco3)nn2c(C)c1Cc1c(F)cccc1Cl	none
C/C(=N\Nc1ccc(C(=O)O)cc1)c1ccc(Br)cc1	GDH-TPI counter 55.8
CC(=O)NS(=O)(=O)c1ccc(NC(=O)c2cc(-c3ccc(C)c(C)c3)nc3ccccc23)cc1	none
Cc1ccsc1/C=N/NC(=O)c1c[nH]c2ccccc12	GDH-TPI counter 45
CCOP(=O)(OCC)c1nc(-c2ccc(C)cc2)oc1N1CCOCC1	FBA Mtb inh 168.9
Cc1ccc(Cn2c(=N)c(C(=O)NCC3CCCO3)cc3c(=O)n4ccccc4nc32)cc1 (centres undefined)	FBA Mtb inh 162
CCc1nnc(NC(=O)c2ccc(NS(=O)(=O)c3ccccc3)cc2)s1	GDH-TPI counter 34.1
COc1cc(C(=O)N/N=C/c2ccc(OC(=O)c3ccccc3Cl)cc2)ccc1O	none (no result: Vc quorum ag)
O=c1[nH]c(=S)n(C2CCCCC2)c(O)c1C=NCCN1CCOCC1	GDH-TPI counter 45
O=C1c2nc3cc(-c4ccco4)[nH]n3c(=O)c2CN1C1CCCCC1	FBA Mtb inh 129
COc1ccc(C(=O)Nc2ccc3oc(-c4cccnc4)nc3c2)cc1OC	none
CC(Sc1nc(-c2ccco2)nc2c1c(=O)n(C)c(=O)n2C)C(=O)O (centres undefined)	GDH-TPI counter 32
Cc1nc2ccc(-c3nc4ccc(N)cc4[nH]3)cc2[nH]1	FBA Mtb inh active
Cc1ccc2nc(-c3ccccc3N)[nH]c2c1	FBA Mtb inh active
CCOC(=O)C(NC(=O)c1ccccc1)=C1C=C(C)OC(C)=C1	GDH-TPI counter 41.7
COc1ccc(NC(=O)CN2CCN(c3ccccn3)CC2)cc1Cl	FBA Mtb inh active
CCOC(=O)N1CCN(c2c(Nc3ccc4c(c3)OCCO4)c(=O)c2=O)CC1	GDH-TPI counter 42.2
Cn1c(=O)c2c(O)c(Cc3ccccc3)c(=O)[nH]c2n(C)c1=O	none
Cc1ccc(C(=O)N/C(=C\c2ccc(-c3cccc([N+](=O)[O-])c3)o2)C(=O)NCCCN(C)C)cc1	GDH-TPI counter 59
CCOc1cc(-c2nc3ccccc3s2)ccc1O	FBA Mtb inh active
CCOC(=O)c1ccc(-c2ccc(/C=C(\C#N)C(=O)NCC3CCCO3)o2)cc1 (centres undefined)	GDH-TPI counter 33.9
COc1cc2cc(CN(CCO)C(=O)c3cccs3)c(=O)[nH]c2cc1OC	GDH-TPI counter 37
COc1cc(/C=C2\SC(N)=NC2=O)ccc1O	GDH-TPI counter 39
Fc1ccc(-c2ccnn2-c2ccccc2)cc1	none
CCN(Cc1ccccc1)c1ccc(/C=N/NS(=O)(=O)c2ccc(C)c([N+](=O)[O-])c2)cc1	GDH-TPI counter 32.1
N=c1oc2cc(O)ccc2cc1C(=O)Nc1nc2ccccc2s1	FBA Mtb inh active
CCC(c1nnnn1C1CCCC1)N1CCN(C/C=C/c2ccccc2)CC1 (centres undefined)	none (no result: Vc quorum ag, GDH-TPI counter)
O=C(NN=Cc1ccc(N(CCCl)CCCl)cc1)c1cccnc1	GDH-TPI counter 38
COC(=O)c1sc(N)c(C(=O)OC)c1COC(=O)CNS(=O)(=O)c1cccc(C#N)c1	none
CCCCCC(=O)NC(=S)NNC(=O)CC	none
CS(=O)(=O)N1CCN(c2nc3ccccc3s2)CC1	none
COc1cc2ccc(=O)oc2cc1OCC(O)C(C)(C)O (centres undefined)	FBA Mtb inh 137.6
CCOc1cc(CN2CCN(c3ccc(C(C)=O)cc3)CC2)ccc1OC	GDH-TPI counter 38
CCOc1ccc(CCN2C(=O)C(=O)N([C@@H](Cc3ccccc3)CN3CCC[C@H]3CN3C(=O)C(=O)NC[C@@H]3Cc3ccccc3)C[C@@H]2Cc2ccccc2)cc1	none (no result: Vc quorum ag, FBA Mtb inh, GDH-TPI counter)
CC(C)(C)c1nc(CN2CCOCC2)cc(CN2CCOCC2)c1O	none
O=C(NNC(=O)c1ccccc1O)c1cccc(Br)c1	GDH-TPI counter 31
CS(=O)(=O)Nc1ccc(-c2cnc3cccnn23)cc1	none
COc1ccc2c(c1)c(C(=O)N/N=C/c1ccc(O)c(O)c1)c(C)n2C	GDH-TPI counter 43.7
Cc1cc(C)cc(NC(=O)CN2CCN(C(=O)C3CCCO3)CC2)c1 (centres undefined)	none
COCCCNC(=O)c1c(N)n(Cc2ccco2)c2nc3ccccc3nc12	FBA Mtb inh 118
Cc1cc(NC(=O)Cn2ccsc2=N)c([N+](=O)[O-])cc1C	none
Cc1ccccc1N1C(=O)c2cccc3cccc(c23)C1=O	GDH-TPI counter 35
O=C(c1ccc(NS(=O)(=O)c2cccc(F)c2)cc1)N1CCCC1	none
C=CCn1c(O)c(CN2CCN(Cc3ccccc3)CC2)c(C)c(C#N)c1=O	Vc quorum ag 16.7
CC1CCN(C2CCN(S(=O)(=O)c3ccc(C(F)(F)F)cc3)CC2)CC1	none
O=C(NNC(=O)c1ccccc1O)c1ccc(Br)cc1	none
CCCCN(C=O)c1c(CC)nc2ccc(C(=O)NCc3ccc4c(c3)OCO4)cn12	none
